# According to the supplement of paper PMC4466140:
# What was measured:
# Assay in all cases: SPOT peptide array binding signal intensity (averaged, normalized) (arbitrary units (background-subtracted, floor 0; scale differs between SH3 domains)); higher = stronger binding of the SH3 domain to the peptide
# [1] = biological target: AgAbp1
# Procedure, shortened: (§1)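 Spot intensities were captured after detection with anti-GST antibody, an HRP-linked anti-mouse secondary and luminol, and quantified with Genespotter. The probes were GST-fused SH3 domains from four yeast species, produced in E. coli BL21(DE3), purified on glutathione Sepharose and incubated at 10 μg/ml overnight at 4°C on cellulose-bound synthetic 15-mer peptides with cysteines replaced by serines. Binding signal is the normalized, background-subtracted spot intensity averaged over replicates, and its arbitrary units differ between domains.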
# [2] = biological target: AgBbc1
# Procedure, shortened: as §1
# [3] = biological target: AgBem1-D1
# Procedure, shortened: as §1
# [4] = biological target: AgBzz1-D1
# Procedure, shortened: as §1
# [5] = biological target: AgBzz1-D2
# Procedure, shortened: as §1
# [6] = biological target: AgCyk3
# Procedure, shortened: as §1
# [7] = biological target: AgFus1
# Procedure, shortened: as §1
# [8] = biological target: AgHof1
# Procedure, shortened: as §1
# [9] = biological target: AgHse1
# Procedure, shortened: as §1
# [10] = biological target: AgLsb1
# Procedure, shortened: as §1
# [11] = biological target: AgLsb4
# Procedure, shortened: as §1
# [12] = biological target: AgMyo5
# Procedure, shortened: as §1
# [13] = biological target: AgNbp2
# Procedure, shortened: as §1
# [14] = biological target: AgRvs167
# Procedure, shortened: as §1
# [15] = biological target: AgSho1
# Procedure, shortened: as §1
# [16] = biological target: AgSla1-D1-D2
# Procedure, shortened: as §1
# [17] = biological target: AgSla1-D3
# Procedure, shortened: as §1
# [18] = biological target: CaAbp1-D1
# Procedure, shortened: as §1
# [19] = biological target: CaAbp1-D2
# Procedure, shortened: as §1
# [20] = biological target: CaBbc1
# Procedure, shortened: as §1
# [21] = biological target: CaBem1-D1
# Procedure, shortened: as §1
# [22] = biological target: CaBzz1-D1
# Procedure, shortened: as §1
# [23] = biological target: CaBzz1-D2
# Procedure, shortened: as §1
# [24] = biological target: CaCyk3
# Procedure, shortened: as §1
# [25] = biological target: CaFus1
# Procedure, shortened: as §1
# [26] = biological target: CaHof1
# Procedure, shortened: as §1
# [27] = biological target: CaHse1
# Procedure, shortened: as §1
# [28] = biological target: CaLsb1
# Procedure, shortened: as §1
# [29] = biological target: CaLsb4
# Procedure, shortened: as §1
# [30] = biological target: CaMyo5
# Procedure, shortened: as §1
# [31] = biological target: CaNbp2
# Procedure, shortened: as §1
# [32] = biological target: CaRvs167
# Procedure, shortened: as §1
# [33] = biological target: CaRvs167-3
# Procedure, shortened: as §1
# [34] = biological target: CaSho1
# Procedure, shortened: as §1
# [35] = biological target: CaSla1-D1-D2
# Procedure, shortened: as §1
# [36] = biological target: CaSla1-D3
# Procedure, shortened: as §1
# [37] = biological target: ScAbp1
# Procedure, shortened: as §1
# [38] = biological target: ScBbc1
# Procedure, shortened: as §1
# [39] = biological target: ScBem1-D1
# Procedure, shortened: as §1
# [40] = biological target: ScBzz1-D1
# Procedure, shortened: as §1
# [41] = biological target: ScBzz1-D2
# Procedure, shortened: as §1
# [42] = biological target: ScCyk3
# Procedure, shortened: as §1
# [43] = biological target: ScFus1
# Procedure, shortened: as §1
# [44] = biological target: ScHof1
# Procedure, shortened: as §1
# [45] = biological target: ScHse1
# Procedure, shortened: as §1
# [46] = biological target: ScLsb1
# Procedure, shortened: as §1
# [47] = biological target: ScLsb2
# Procedure, shortened: as §1
# [48] = biological target: ScLsb3
# Procedure, shortened: as §1
# [49] = biological target: ScLsb4
# Procedure, shortened: as §1
# [50] = biological target: ScMyo3
# Procedure, shortened: as §1
# [51] = biological target: ScMyo5
# Procedure, shortened: as §1
# [52] = biological target: ScNbp2
# Procedure, shortened: as §1
# [53] = biological target: ScPex13
# Procedure, shortened: as §1
# [54] = biological target: ScRvs167
# Procedure, shortened: as §1
# [55] = biological target: ScSho1
# Procedure, shortened: as §1
# [56] = biological target: ScSla1-D1-D2
# Procedure, shortened: as §1
# [57] = biological target: ScSla1-D3
# Procedure, shortened: as §1
# [58] = biological target: SpAbp1-D1
# Procedure, shortened: as §1
# [59] = biological target: SpBbc1
# Procedure, shortened: as §1
# [60] = biological target: SpBzz1-D1
# Procedure, shortened: as §1
# [61] = biological target: SpBzz1-D2
# Procedure, shortened: as §1
# [62] = biological target: SpCyk3
# Procedure, shortened: as §1
# [63] = biological target: SpHof1
# Procedure, shortened: as §1
# [64] = biological target: SpHof1-2
# Procedure, shortened: as §1
# [65] = biological target: SpHof1-3
# Procedure, shortened: as §1
# [66] = biological target: SpHse1
# Procedure, shortened: as §1
# [67] = biological target: SpLsb1
# Procedure, shortened: as §1
# [68] = biological target: SpLsb4
# Procedure, shortened: as §1
# [69] = biological target: SpMyo1
# Procedure, shortened: as §1
# [70] = biological target: SpNbp2
# Procedure, shortened: as §1
# [71] = biological target: SpPex13
# Procedure, shortened: as §1
# [72] = biological target: SpRvs167
# Procedure, shortened: as §1
# [73] = biological target: SpSla1-D1-D2
# Procedure, shortened: as §1
# [74] = biological target: SpSla1-D3
# Procedure, shortened: as §1
binder,measurement,setting,value
DHPKGPPPPPPPDEK,SPOT peptide array binding signal intensity,[1],9
same,SPOT peptide array binding signal intensity,[2],3.75
same,SPOT peptide array binding signal intensity,[3],≤ 0
same,SPOT peptide array binding signal intensity,[4],1100
same,SPOT peptide array binding signal intensity,[5],111
same,SPOT peptide array binding signal intensity,[6],≤ 0
same,SPOT peptide array binding signal intensity,[7],6.5
same,SPOT peptide array binding signal intensity,[8],≤ 0
same,SPOT peptide array binding signal intensity,[9],33
same,SPOT peptide array binding signal intensity,[10],1.5
same,SPOT peptide array binding signal intensity,[11],≤ 0
same,SPOT peptide array binding signal intensity,[12],1710
same,SPOT peptide array binding signal intensity,[13],7
same,SPOT peptide array binding signal intensity,[14],1.17
same,SPOT peptide array binding signal intensity,[15],≤ 0
same,SPOT peptide array binding signal intensity,[16],14
same,SPOT peptide array binding signal intensity,[17],297
same,SPOT peptide array binding signal intensity,[18],1.5
same,SPOT peptide array binding signal intensity,[19],1
same,SPOT peptide array binding signal intensity,[20],≤ 0
same,SPOT peptide array binding signal intensity,[21],≤ 0
same,SPOT peptide array binding signal intensity,[22],2890
same,SPOT peptide array binding signal intensity,[23],2700
same,SPOT peptide array binding signal intensity,[24],≤ 0
same,SPOT peptide array binding signal intensity,[25],≤ 0
same,SPOT peptide array binding signal intensity,[26],2.5
same,SPOT peptide array binding signal intensity,[27],6
same,SPOT peptide array binding signal intensity,[28],≤ 0
same,SPOT peptide array binding signal intensity,[29],20.5
same,SPOT peptide array binding signal intensity,[30],38.8
same,SPOT peptide array binding signal intensity,[31],≤ 0
same,SPOT peptide array binding signal intensity,[32],0.667
same,SPOT peptide array binding signal intensity,[33],≤ 0
same,SPOT peptide array binding signal intensity,[34],7.5
same,SPOT peptide array binding signal intensity,[35],12
same,SPOT peptide array binding signal intensity,[36],2.75
same,SPOT peptide array binding signal intensity,[37],4
same,SPOT peptide array binding signal intensity,[38],3.5
same,SPOT peptide array binding signal intensity,[39],4
same,SPOT peptide array binding signal intensity,[40],3400
same,SPOT peptide array binding signal intensity,[41],45
same,SPOT peptide array binding signal intensity,[42],1
same,SPOT peptide array binding signal intensity,[43],8.5
same,SPOT peptide array binding signal intensity,[44],1
same,SPOT peptide array binding signal intensity,[45],2
same,SPOT peptide array binding signal intensity,[46],1
same,SPOT peptide array binding signal intensity,[47],≤ 0
same,SPOT peptide array binding signal intensity,[48],≤ 0
same,SPOT peptide array binding signal intensity,[49],0.5
same,SPOT peptide array binding signal intensity,[50],1750
same,SPOT peptide array binding signal intensity,[51],1380
same,SPOT peptide array binding signal intensity,[52],18.5
same,SPOT peptide array binding signal intensity,[53],≤ 0
same,SPOT peptide array binding signal intensity,[54],0.5
same,SPOT peptide array binding signal intensity,[55],≤ 0
same,SPOT peptide array binding signal intensity,[56],≤ 0
same,SPOT peptide array binding signal intensity,[57],2.5
same,SPOT peptide array binding signal intensity,[58],8
same,SPOT peptide array binding signal intensity,[59],≤ 0
same,SPOT peptide array binding signal intensity,[60],155
same,SPOT peptide array binding signal intensity,[61],1.75
same,SPOT peptide array binding signal intensity,[62],≤ 0
same,SPOT peptide array binding signal intensity,[63],1
same,SPOT peptide array binding signal intensity,[64],6.5
same,SPOT peptide array binding signal intensity,[65],4
same,SPOT peptide array binding signal intensity,[66],87.2
same,SPOT peptide array binding signal intensity,[67],≤ 0
same,SPOT peptide array binding signal intensity,[68],≤ 0
same,SPOT peptide array binding signal intensity,[69],1880
same,SPOT peptide array binding signal intensity,[70],18.5
same,SPOT peptide array binding signal intensity,[71],10
same,SPOT peptide array binding signal intensity,[72],≤ 0
same,SPOT peptide array binding signal intensity,[73],10
same,SPOT peptide array binding signal intensity,[74],13
